Reference: PubChem BioAssay (Tox21)
Records with an inconclusive call do not appear. Where a call stands in place of a potency, no number is given. Activity calls are given as the source filed them. Calls come from the whole dose curve; as a rule, active = well fitted cell-killing curve with a large enough effect in the repeat runs; inconclusive = weak or mixed curves; inactive = flat fitted curve, though single readings scatter.

Experiment: qHTS assay to identify small molecule antagonists of the TGF-beta/Smad signaling pathway - cell viability counter screen (AID 1346824); note: nearly all actives have a fitted effect of over 50% in size
Conditions: SBE-bla HEK293T viability, CellTiter-Glo luminescence; series mostly up to 76.8 µM
Source text: U.S. Tox21 Program National Center for Advancing Translational Sciences [NCATS] NIH Chemical Genomics Center [NCGC] U.S. Environmental Protection Agency [EPA] National Institutes of Environmental Health Sciences [NIEHS] National Toxicology Program [NTP] U.S. Food and Drug Administration [FDA] Tox21 Assay Overview: Transforming growth factor beta (TGF-beta) superfamily consists of a large number of structurally related dimeric proteins that act as hormones or local mediators in regulating a wide range of biological functions. This superfamily includes TGF-betas themselves, the bone morphogenetic proteins (BMPs) and the activins. These ligands induce oligomerization of serine/threonine receptor kinases and phosphorylate the cytoplasmic signaling molecules of Smad protein family. CellSensor SBE-bla HEK 293T cell line (Life Technologies, Carlsbad, CA), responsive to TGF-beta was used to screen Tox21 10K compound library for identification of agonists/antagonists of the Smad signaling pathway. This cell line contains a beta-lactamase reporter gene under control of the Smad binding element (SBE) stably integrated into HEK 293T cells. Also cytotoxicity of the compounds was tested in parallel by measuring the cell viability using CellTiter-Glo assay system in the same wells.
Tox21 Assay Protocol Summary: SBE-bla HEK 293T cells were dispensed at 4,000/well in 5 uL of assay medium into black wall/clear-bottom 1536-well plates using a Multidrop Combi (ThermoFisher Scientific, Waltham, MA) dispenser. After the assay plates were incubated at 37 C and 5% CO2 for an overnight, 23 nL of compounds dissolved in DMSO, positive controls or DMSO only was transferred to the assay plate by a Pintool station (Kalypsys, San Diego, CA). Compound transfer was followed by the addition of 1 uL of 0.25 ng/mL TGF-beta1 or assay buffer using two separate tips of Flying Reagent Dispenser (FRD, Aurora Discovery, San Diego, CA). The assay plates were incubated at 37 C and 5% CO2 for 5 hr. One uL of LiveBLAzer B/G FRET substrate (Life Technologies) was added using a Flying Reagent Dispenser (FRD, Aurora Discovery, San Diego, CA) and the plates were incubated at room temperature for 2 hr. Fluorescence intensity (405 nm excitation, 460 nm and 530 nm emissions) was measured using an Envision plate reader (PerkinElmer, Shelton, CT). For cytotoxicity read, 4 uL of CellTiter-Glo reagent (Promega Corporation, Madison, WI) was added to each well of the assay plates using FRD. After 30 min incubation at room temperature, the luminescence intensity was measured using ViewLux plate reader (PerkinElmer).
Potency is the fitted concentration of half-maximal effect.

For `O=C(Cl)c1ccc(Cl)cc1`, which Potency is on record?
The Potency was “inactive”.

With `CC(C)CCCCCCCOP(=O)(Oc1ccccc1)Oc1ccccc1` as the compound, how does the Potency read?
The Potency was “inactive”.

With `CC(C)C1CCC(Cc2ccc(Cl)cc2)C1(O)Cn1cncn1` (stereo not given) as the compound, how does the Potency read?
Its Potency is 54.4 µM (active).

For `O=C(CCl)Nc1ccccc1`, which Potency is on record?
The Potency was “inactive”.

Which Potency does the source give for `Fc1cccc(Cl)c1CCl` here?
Its Potency is “inactive”.

With `OC(c1ccc(Cl)cc1)(c1ccc(Cl)cc1)C(Cl)(Cl)Cl` as the compound, how does the Potency read?
Its Potency is “inactive”.

Which Potency does the source give for `O=c1oc2ccccc2c(O)c1Cc1c(O)c2ccccc2oc1=O` here?
The Potency was “inactive”.

With `Cc1cc(C(C)(C)c2cc(C)c(O)c(C)c2)cc(C)c1O` as the compound, how does the Potency read?
The Potency was “inactive”.

Which Potency does the source give for `Nc1ccc(Cl)cc1C(=O)c1ccccc1` here?
Its Potency is “inactive”.

With `Cc1c(Cl)c(=O)oc2cc(OP(=O)(OCCCl)OCCCl)ccc12` as the compound, how does the Potency read?
Its Potency is “inactive”.

Which Potency does the source give for `FC(Cl)(Cl)Cl` here?
The Potency was “inactive”.

With `COc1cc(N)c(Cl)cc1C(=O)NC1CN2CCC1CC2` (stereo not given) as the compound, how does the Potency read?
The Potency was “inactive”.

Which Potency does the source give for `CNC(C)Cc1ccc2c(c1)OCO2` (stereo not given) here?
The Potency was “inactive”.

For `O=C1NCN(c2ccccc2)C12CCN(CC1COc3ccccc3O1)CC2` (stereo not given), which Potency is on record?
Its Potency is “inactive”.

Which Potency does the source give for `N#CCCO` here?
Its Potency is “inactive”.

Which Potency does the source give for `CC(C)CBr` here?
The Potency was “inactive”.

With `ClC1=C(Cl)C2(Cl)C3C(Cl)C=CC3C1(Cl)C2(Cl)Cl` (stereo not given) as the compound, how does the Potency read?
The Potency was “inactive”.

For `CC(C)CC(C)(c1ccc(O)cc1)c1ccc(O)cc1`, which Potency is on record?
The Potency was “inactive”.

With `COc1cccc(C(=O)CCN[C@@H](C)[C@H](O)c2ccccc2)c1` as the compound, how does the Potency read?
Its Potency is “inactive”.

Which Potency does the source give for `O=[N+]([O-])c1c2ccccc2cc2ccccc12` here?
Its Potency is “inactive”.

Which Potency does the source give for `COC12CC[C@@]3(C[C@@H]1C(C)(O)C(C)(C)C)[C@H]1Cc4ccc(O)c5c4[C@@]3(CCN1CC1CC1)[C@H]2O5` (stereo not given in full) here?
The Potency was 48.6 µM (active).

Which Potency does the source give for `CN(CCCC(O)c1cccnc1)N=O` (stereo not given) here?
Its Potency is “inactive”.

With `c1ccc(OCC2CO2)cc1` (stereo not given) as the compound, how does the Potency read?
Its Potency is “inactive”.

Which Potency does the source give for `ClC1=C(Cl)[C@]2(Cl)[C@H]3[C@H]([C@H]4C=C[C@H]3C4)[C@@]1(Cl)C2(Cl)Cl` here?
The Potency was “inactive”.

For `CCc1nn(C)c(C(=O)NCc2ccc(C(C)(C)C)cc2)c1Cl`, which Potency is on record?
The Potency was 0.389 µM (active).

Which Potency does the source give for `BrCBr` here?
The Potency was “inactive”.

For `O=C1c2ccccc2C(=O)C1C(=O)C(c1ccccc1)c1ccc(Cl)cc1` (stereo not given), which Potency is on record?
The Potency was “inactive”.

For `Clc1ccc(C(Cl)(Cl)Cl)c(Cl)c1`, which Potency is on record?
The Potency was “inactive”.

For `CC(C)(C)C(O)C(Oc1ccc(-c2ccccc2)cc1)n1cncn1` (stereo not given), which Potency is on record?
The Potency was “inactive”.

Which Potency does the source give for `CC(C)[C@H](C(=O)OC(C#N)c1cccc(Oc2ccccc2)c1)c1ccc(OC(F)F)cc1` (stereo not given in full) here?
Its Potency is “inactive”.

For `Cc1cc(C(F)(C(F)(F)F)C(F)(F)F)ccc1NC(=O)c1cccc(I)c1C(=O)NC(C)(C)CS(C)(=O)=O`, which Potency is on record?
Its Potency is “inactive”.

With `Clc1ccc(Oc2ccccc2)cc1` as the compound, how does the Potency read?
The Potency was “inactive”.

With `CC[C@H]1C[C@@H]2C[C@H]3c4[nH]c5ccc(OC)cc5c4CCN(C2)[C@@H]13` as the compound, how does the Potency read?
Its Potency is “inactive”.

With `BrCC(Br)c1ccccc1` (stereo not given) as the compound, how does the Potency read?
Its Potency is “inactive”.

For `[CH3][Hg][Cl]`, which Potency is on record?
Its Potency is “inactive”.

For `COP(=S)(OC)Oc1cc(Cl)c(Br)cc1Cl`, which Potency is on record?
The Potency was “inactive”.

With `CC(C)OC(=S)S` as the compound, how does the Potency read?
Its Potency is “inactive”.

Which Potency does the source give for `COP(=O)(OC)SCn1c(=O)oc2cc(Cl)cnc21` here?
The Potency was “inactive”.

For `Cc1cc(Cl)ccc1O[C@H](C)C(=O)O`, which Potency is on record?
Its Potency is “inactive”.

Which Potency does the source give for `C1CCC2CCCCC2C1` (stereo not given) here?
The Potency was “inactive”.
